ATXN2 expr inh – Primary qHTS for Inhibitors of ATXN expression; hit rate 0.72% among 360,000; AID 1745845, 2022; Potency, µM (top dose mostly 57 µM), hits mostly inhibitors; HEK-293 ATXN2-luciferase reporter, luminescence, 24 h; further: nearly all actives have a fitted effect of over 55% in size
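qHTS (up to 57 uM final) was run with 24 h compound exposure of reporter cells at 37 °C. Each well was multiplexed: SteadyGlo luminescence measured ATXN2-luciferase expression after a fluorogenic Gly-Phe-AFC viability readout (25 uM final).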
TGFb inhibitor – qHTS for Inhibitors of TGF-b | Potency, µM (highest dose often 46.1 µM), hits mostly inhibitors | HepG2 CAGA-GFP TGF-b/SMAD3 reporter, GFP fluorescence, 18 h; TGF-beta stimulated, 500 pg/mL final | hit rate 1.2% among 410,000; further: nearly all actives have a fitted effect of over 65% in size
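HEPG2 CAGA-GFP, 1000 cells/well; 2 h settle, 37 C; cpd via pin tool; TGF-b 500 pg/mL final; 18 h, 37 C; GFP imaging ex488/em500-530; %Activity normalised to -TGF-b and +DMSO controls; CRC fit, curve class.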
HepG2 tox – qHTS for Inhibitors of TGF-b: Cytotox Counterscreen; HepG2 CAGA-GFP viability, ATP luminescence, 18 h; Potency, µM (titrated, usually from 46.1 µM), hits mostly cytotoxic; hit rate 0.76% among 410,000
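HepG2 CAGA-GFP cells (1000/well, DMEM with 1% FBS) received compound, then TGF-beta at 500 pg/mL final, and were incubated 18 hours at 37 degrees C. Viability was read by CellTiter-Glo luminescence. Media-only wells were set as complete cell-killing and DMSO as no toxicity.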
DRD3 antagonist – qHTS of D3 Dopamine Receptor Antagonist: qHTS; D3R cells, DiscoveRx beta-arrestin luminescence, antagonist mode; active compounds read low; hit rate 2.5% among 360,000; max response, negative = inhibition, %; AID 652054, 2013; in the data active means max response below about -50%; inconclusive means no clear call, values can overlap the other calls
Target sequence (P35462 whole entry, looked up): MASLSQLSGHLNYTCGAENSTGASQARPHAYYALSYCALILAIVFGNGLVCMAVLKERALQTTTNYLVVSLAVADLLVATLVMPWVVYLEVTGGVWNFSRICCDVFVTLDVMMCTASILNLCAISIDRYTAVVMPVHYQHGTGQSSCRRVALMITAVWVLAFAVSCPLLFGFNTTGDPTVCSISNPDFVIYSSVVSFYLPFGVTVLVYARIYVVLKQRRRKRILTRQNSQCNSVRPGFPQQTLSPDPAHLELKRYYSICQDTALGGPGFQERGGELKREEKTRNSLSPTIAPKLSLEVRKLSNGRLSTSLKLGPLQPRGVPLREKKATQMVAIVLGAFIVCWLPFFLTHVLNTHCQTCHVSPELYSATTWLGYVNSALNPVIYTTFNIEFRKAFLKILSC
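Cells expressing the human receptor were seeded at 1500 cells/well, incubated overnight at 37 degrees C in 5% CO2, then exposed to library compounds with dopamine controls for 90 minutes at 37 degrees C before luminescent detection.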
DRD3 agonist – qHTS of D3 Dopamine Receptor Agonist: qHTS; max activation, %; D3R DiscoveRx beta-arrestin cells, luminescence, 90 min; hit rate 0.58% among 410,000; D(3) dopamine receptor (Homo sapiens), P35462; in the data active means max activation above about 30%
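Agonist mode: compounds and dopamine controls were applied to plated cells for 90 min at 37 degrees C after an overnight attachment at 1500 cells/well. Luminescent read-out followed 30 - 60 minutes at room temperature with DiscoveRx detection reagent.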
S2 tox – Viability Counterscreen for Primary qHTS for Inhibitors of ATXN expression. hit rate 0.49% among 400,000. S2 cells (HEK-293 line with an ATXN2-luciferase reporter) viability, CellTiter-Fluor protease fluorescence, 24 h. AID 651635, 2014. Potency, µM (series often up to 56.7 µM), actives largely listed as cytotoxic; further: nearly all actives have a fitted effect of over 40% in size
Hits are given with their value; – = inactive; ? = inconclusive; · = not tested or not shown; ! = not active in a repeat. Rows were chosen to be rich in hits. Some 4.7% of all compounds tested hit in one or more screens of this group. Unless noted, the call rests on the fitted dose curve; in most records, active means well fitted curve in the direction sought with a large enough effect; inconclusive means small, poorly fitted or top-dose-only effect, or another doubt; inactive means no such curve, though single readings can be large; an effect the other way counts as inactive or inconclusive.

SMILES	ATXN2 expr inh	TGFb inhibitor	HepG2 tox	DRD3 antagonist	DRD3 agonist	S2 tox
Brc1ccc(CN2CCN(c3ccccc3)CC2)o1	–	–	–	–	–	–
CCN1C(=O)/C(=C\N2CCN(c3ccc(F)cc3)CC2)SC1=S	–	–	–	–	34	–
CCOC(=O)c1c(NC(=O)CN2CCN(S(=O)(=O)c3cc(Cl)ccc3Cl)CC2)sc(C(=O)N(C)C)c1C	–	10µM	–	–	–	?
Cc1oc(-c2cccs2)nc1CN1CCN(CC(C)C)C(CCO)C1 (stereo unspecified)	–	–	–	–	–	–
CC(Oc1ccc2c3c(c(=O)oc2c1)CCCC3)C(=O)NCC1CCC(C(=O)O)CC1 (stereo unspecified)	–	–	–	–	–	–
CCCCCCSc1ccc(-c2nc3ccccn3c2NCCCC)cc1	–	?	–	–	81.9	–
Cc1ccc(NC(=O)CSc2cn(CC(=O)N3CCCC3)c3ccccc23)cc1Cl	·	–	–	·	–	·
O=C(NC1CCN(Cc2ccccc2)C1)c1cnn(-c2ncc3c(n2)-c2ccccc2CC3)c1C1CC1 (stereo unspecified)	·	·	·	·	·	–
CCN(CC)c1ccc(CNc2nc3ccccc3n2CCN2CCCCC2)cc1	?	?	–	–	–	?
CCN1CCN(CC(=O)Nc2nc3ccc(OC)cc3s2)CC1	–	–	–	-66.1	–	–
CC(=O)c1cccc(NS(C)(=O)=O)c1	·	–	–	–	–	?
O=C(NCc1ccccc1Cl)C1(S(=O)(=O)c2ccc(Cl)cc2)CC1	–	–	–	–	–	–
CCC(C)(C)n1nnnc1C(c1cccs1)N1CCc2ccccc21 (stereo unspecified)	?	13µM	–	–	–	–
CC(=O)N1CCc2cc(C(=O)CN3CCN(c4ccccc4F)CC3)ccc21	–	–	–	-65	–	–
C1=Nc2ccccc2/C1=C/c1ccccc1	·	–	–	·	·	·
O=C(CN1C(=O)COc2ccccc21)NCCCN1CCc2ccccc2C1	–	–	–	-77	–	–
O=C(Nc1ccc(Cl)cc1)N1CCSC1=NCc1ccccc1	–	–	–	–	–	?
COc1ccc(S(=O)(=O)NCCc2csc(-c3ccc(F)cc3)n2)cc1F	?	?	–	·	–	–
CCOC(=O)c1cnc(-n2nc(C)cc2C)nc1N(CC)CC	–	–	–	-58.6	–	–
CCCNC(=O)NS(=O)(=O)c1cnccc1Sc1ccc(Cl)c(Cl)c1	–	–	–	-53	–	–
O=C(CN1CCN(c2ccccc2F)CC1)c1c[nH]c2ccc(F)cc12	–	–	–	–	–	–
COc1ccc(CN2C(=O)C(Cc3ccccc3)Nc3ncnc(N4CCCCC4)c32)cc1 (stereo unspecified)	–	–	–	-53.1	–	–
NC(Cc1cnc[nH]1)c1csc(Nc2ccc(C(F)(F)F)cn2)n1 (stereo unspecified)	–	–	–	–	–	–
Cc1cc2c(n1-c1ccc(Br)cc1)CC(C)(C)CC2=O	–	–	–	–	–	–
Cc1c(C(=O)OCC(=O)N2C(C)CCCC2C)oc2ccccc12 (stereo unspecified)	–	–	–	–	–	–
SMILES	ATXN2 expr inh	TGFb inhibitor	HepG2 tox	DRD3 antagonist	DRD3 agonist	S2 tox
O=C(c1ccco1)c1n[nH]nc1-c1ccccc1	–	?	–	-70	–	–
Cc1ccc(-c2cn3c(n2)sc2cc(C(=O)NCCCN4CCCCC4)ccc23)cc1	·	–	10µM	·	–	·
Cc1ccc2sc(N(CCN(C)C)C(=O)c3ccc4ccccc4c3)nc2c1C	·	?	–	-73.1	–	–
O=C(CC1NCCc2ccccc21)Nc1ccc(Cl)cc1 (stereo unspecified)	?	–	–	-87.2	–	–
CCN1CCN(Cc2ccc(NC(=O)c3cc(NC(=O)c4cc(-c5ccc(OC)cc5)n[nH]4)cc(OC)c3)cc2C(F)(F)F)CC1	14.1µM	?	–	–	–	17.8µM
CC(C)Oc1ccc(C(=O)CCN2CCCCC2)cc1	?	–	–	-78	–	–
O=C(Nc1ccccc1Cl)c1ccc([N+](=O)[O-])o1	–	?	–	–	–	–
CCNC(=O)N1CCN(/[N+]([O-])=N/Oc2ccc([N+](=O)[O-])cc2[N+](=O)[O-])CC1	·	?	–	·	·	·
COc1ccc2c(c1)c1c(c(=O)n(Cc3ccccc3)c(=O)n1CC(=O)Nc1c(C)cccc1C)n2C	–	–	–	·	–	–
O=C(NC1CCCC1)c1ccc(CSc2nc3cccnc3n2Cc2ccccc2)cc1	–	17.8µM	–	·	–	–
CC(C)CC1Nc2ncnc(N3CCOCC3)c2N(Cc2ccc(Cl)cc2)C1=O (stereo unspecified)	–	–	–	–	–	–
O=C(Nc1cccc(C(F)(F)F)c1)C(SCCO)c1ccccc1 (stereo unspecified)	–	–	–	–	–	–
Cc1cc(S(=O)(=O)Nc2ccc(C(=O)N3CCN(c4ccccc4O)CC3)cc2)ccc1F	–	?	–	–	32	?
O=C(Nc1ccncc1)C1c2ccccc2Oc2ccccc21	–	–	–	–	–	–
N#CCC(=O)Nc1ccc(C(=O)NNC(=O)CCN2CCN(c3ccccc3)CC2)cc1	–	–	–	-83	–	–
Cc1cc2ncc(-c3ccccc3)nc2cc1C	·	–	–	–	–	–
CC(C)CCOc1ccc(CC(=O)NO)cc1	·	–	–	·	·	·
O=C(CCl)c1ccc2[nH]c(=O)oc2c1	·	?	10µM	–	–	–
O=C(NCCc1ccccc1)c1ccc2c(c1)OCCCO2	0.708µM	–	–	–	–	–
O=C(COC(=O)/C(=C/c1cccs1)c1cccs1)NC(c1ccccc1)c1ccccc1	–	13µM	–	–	–	–
CCC1CCCCN1S(=O)(=O)c1cc(C(=O)Nc2ccc(C)c(F)c2)ccc1F (stereo unspecified)	·	11µM	–	·	–	·
COc1cc(C(=O)Nc2ccc3[nH]c(=O)sc3c2)cc(OC)c1OC	–	–	–	·	–	–

Compound activity from PubChem.
